# Screening data (PubChem)
# Hits are enriched below; roughly 0.68% of the tested compounds scored in any of these assays.
# LmPK inhibitor = inhibitors of Leishmania mexicana pyruvate kinase; purified LmPK, Kinase-Glo ATP luminescence, 1 h; Potency, µM (doses to about 57.5 µM), for the others: top-dose activity change, negative = inhibition, actives largely listed as inhibitors; 290,000 compounds, 0.37% hits; note: potency is the fitted concentration of half-maximal effect; % is set by controls: 0 for no effect and ±100 for the full control effect
# Target sequence (Q27686 whole entry, looked up): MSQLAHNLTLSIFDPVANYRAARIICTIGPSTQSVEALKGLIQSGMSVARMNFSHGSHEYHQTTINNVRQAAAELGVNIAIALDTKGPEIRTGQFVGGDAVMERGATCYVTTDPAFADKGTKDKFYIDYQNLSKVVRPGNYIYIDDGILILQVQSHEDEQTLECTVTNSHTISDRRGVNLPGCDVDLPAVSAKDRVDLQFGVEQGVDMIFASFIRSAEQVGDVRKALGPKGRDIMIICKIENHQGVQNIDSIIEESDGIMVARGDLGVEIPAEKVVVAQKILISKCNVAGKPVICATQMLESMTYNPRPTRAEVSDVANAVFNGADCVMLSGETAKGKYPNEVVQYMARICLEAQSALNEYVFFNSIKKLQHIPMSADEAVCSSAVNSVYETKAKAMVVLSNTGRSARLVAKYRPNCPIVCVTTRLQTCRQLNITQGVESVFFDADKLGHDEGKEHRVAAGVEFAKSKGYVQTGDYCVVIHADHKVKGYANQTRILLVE
#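 qHTS format; LmPK 0.1 nM; substrates PEP 0.5 mM and ADP 0.1 mM. One-hour room-temperature incubation, then coupled luciferase luminescence; 0.5 nM enzyme wells mark activation.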
# RE007 growth inh = less growth of the S. pombe RE007 Vpr strain | AID 651644 | 360,000 compounds, 0.21% hits | S. pombe RE007 Vpr strain, BacTiter-Glo ATP luminescence, 24 h | Potency, µM (top dose mostly 92.2 µM), without a hit: top-dose activity change, negative = less growth, usual class: inhibitors; active = well fitted falling curve with a large enough effect; inconclusive = small, poorly fitted or top-dose-only effect; inactive = no such curve, though single readings can be large or run the other way; note: potency is the fitted concentration of half-maximal effect; % is set by controls: 0 for no effect and ±100 for the full control effect; nearly all actives have a fitted effect of over 50% in size
#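 Fission yeast RE007 carrying one integrated HIV-1 vpr copy, seeded at OD 0.01 in PMG+AL medium with 23 nL pinned compound. Grown 24 h at 30 degrees; viability read by BacTiter-Glo luminescence after 5 min.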
# AMA1 RON2 block = disrupts binding of P. falciparum AMA1 to RON2; 360,000 compounds, 0.2% hits; AlphaScreen AMA1-biotinylated RON2 peptide binding; Potency, µM (doses to about 58.2 µM), without a hit: at the highest dose activity change, negative = inhibition, actives largely listed as inhibitors;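 note: potency is the fitted concentration of half-maximal effect; 0% = vehicle wells and -100% = peptide control; nearly all actives have a fitted effect of over 45% in size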
#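 AMA1 (3D7) with his tag at 25 nM final met compounds first, then biotinylated RON2 peptide at 25 nM; detection used donor plus acceptor beads, 10 µg/mL apiece, read by AlphaScreen after 30 min at room temperature.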
# TbPYK inhibitor = inhibitors of Trypanosoma brucei pyruvate kinase; Q57TT1; TbPYK enzyme, Kinase-Glo Plus ATP luminescence, 45 min; Potency, µM (series often up to 76.8 µM), without a hit: top-dose activity, negative = inhibition, most hits filed as inhibitors; 410,000 compounds, 0.12% hits; note: potency is the fitted concentration of half-maximal effect; % is set by controls: 0 for no effect and ±100 for the full control effect; nearly all actives have a fitted effect of over 50% in size
#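 Enzyme and substrate buffer are dispensed first and compound is pin-transferred. ADP at 130 uM final then starts the reaction, which runs 45 min at room temperature. Detection reagent is added for 10 min before luminescence is imaged.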
# LmPK inh confirm = Blocks LmPK activity, confirmation assay. shares compounds with LmPK inhibitor. purified LmPK, Kinase-Glo ATP luminescence, 1 h. Potency, µM (doses to about 57.5 µM), without a hit: at the top dose activity change, negative = inhibition, hits mostly inhibitors. 150 compounds, 40% hits. AID 2559;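 active = compounds giving a full or partial concentration-response curve, as inhibitors or activators; inconclusive = weak, top-dose-only or unclear curve responses; inactive = no response at any tested dose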
# * marks the source's active call; other numbers are inactive results; ? = inconclusive; nt = no result given; [ ] = another dose, or the depositor's remark. Unless noted, calls come from the whole dose curve; as a rule, active = well fitted curve in the direction sought with a large enough effect; inconclusive = small, poorly fitted or top-dose-only effect, or another doubt; inactive = no such curve, though single readings can be large; an effect the other way counts as inactive or inconclusive.
SMILES,LmPK inhibitor,RE007 growth inh,AMA1 RON2 block,TbPYK inhibitor,LmPK inh confirm
NS(=O)(=O)c1cccc(NC(=O)c2cccc3c(Br)cccc23)c1,3.5%,-8.6%,-0.3%,-0.2%,nt
COc1ccc(S(=O)(=O)NC(C)C(=O)NCC2CCCO2)cc1OC (stereo not given),-3.0%,94.5%,-13.2%,-11.7%,nt
COc1ccc(N2C(=O)CC(N3CCN(c4cccc(Cl)c4)CC3)C2=O)cc1 (stereo not given),2.3%,4.3%,7.3%,0.4%,nt
COc1ccc(N2CCN(C(=O)Cc3ccc(C)cc3)CC2)cc1,-0.2%,6.1%,-12.0%,-2.0%,nt
Cc1ccc(NC(=O)CN2CCN(Cc3ccccc3)CC2)c(Br)c1,-2.1%,-0.9%,20µM*,7.1%,nt
Cc1ccc(Cl)cc1N1CCN(S(=O)(=O)c2ccc3c(c2)OCCO3)CC1,-0.4%,-3.1%,-2.0%,-6.8%,8.7%
O=C(O)c1cc(S(=O)(=O)N2CCCC2)ccc1Br,6.7%,3.3%,-6.8%,12.9%,nt
CCN1C=C(C(=O)OC)C(c2cccc(C)c2)C(C(=O)OC)=C1,15.0%,13.8%,55.9%,-1.3%,nt
O=C(CC(=O)c1ccccc1)Nc1cccnc1,-7.5%,-21.8%,-8.4%,-1.4%,nt
S=c1[nH]nc(-c2ccc(Cl)cc2)n1-c1ccc(Cl)cc1,?,7.1%,60.6%,?,nt
Cc1cc(CN(C)Cc2cn(C)nc2-c2ccc(Oc3ccccc3)cc2)on1,-4.8%,-4.6%,-6.5%,2.1%,4.2%
O=C1CCc2nc3ccccc3c(=O)n2N1,2.8%,-2.2%,29.3%,-1.2%,nt
CSCCC(NS(=O)(=O)c1ccccc1F)C(=O)N1CCCCCC1 (stereo not given),0.6%,3.0%,5.0%,5.3%,nt
COc1ccc(-n2nc(N)c3c(=O)oc(N(C)C)nc32)cc1,-7.4%,-8.9%,-3.2%,2.2%,nt
COC(=O)CSc1ccc2nnc(-c3ccc(F)cc3)n2n1,1.6%,10.7%,6.5%,-21.3%,0.2%
Cc1ccc(C(=O)/C=C/C(=O)c2ccc(C)cc2)cc1,3.98µM*,-17.3%,-14.9%,?,?
COc1ccc(N2CCN(C(=O)Cc3ccc(Cl)cc3)CC2)cc1,-1.4%,8.9%,17.8µM*,-0.4%,nt
Nc1cc(S(=O)(=O)N2CCOCC2)ccc1N1CCCCC1,nt,0.0%,-7.3%,?,nt
CCOC(=O)c1ccc(N2C(=O)CC(N3CCN(Cc4ccccc4)CC3)C2=O)cc1 (stereo not given),0.2%,-23.5%,-0.4%,1.4%,nt
CC(C)C[C@H]1CN([C@@H](CC(C)C)CN2CCC[C@@H]2CN2C(=S)NC[C@@H]2Cc2ccc(O)cc2)C(=S)N1CC1CCCCC1,nt,5.1%,-10.6%,3.9%,nt
COc1ccc(C(=O)N=c2nc3ccccn3s2)cc1,?,?,-4.6%,-9.9%,16.3µM*
O=C(/C=C/Nc1ccc(Oc2ccccc2)cc1)c1ccco1,7.94µM*,-28.3%,0.7%,?,20.6µM*
